Assay results taken from PubChem BioAssay AID651815 (National Center for Advancing Translational Sciences (NCATS), 2012).
In all, about 2,100 compounds went through this assay and about 1,100 (52%) were called active. Inconclusive results (about 29%) are left out. Calls follow the shape of the dose curve; as a rule, active = well fitted inhibition curve with a large enough effect; inconclusive = small, poorly fitted or top-dose-only effect; inactive = no such curve, though single readings can be large or run the other way. So high a share suggests a set chosen from earlier hits. The list shows a part of the results.

Target: DNA dC->dU-editing enzyme APOBEC-3F (Homo sapiens) (UniProt Q8IUX4)
Sequence (Q8IUX4 whole entry, looked up): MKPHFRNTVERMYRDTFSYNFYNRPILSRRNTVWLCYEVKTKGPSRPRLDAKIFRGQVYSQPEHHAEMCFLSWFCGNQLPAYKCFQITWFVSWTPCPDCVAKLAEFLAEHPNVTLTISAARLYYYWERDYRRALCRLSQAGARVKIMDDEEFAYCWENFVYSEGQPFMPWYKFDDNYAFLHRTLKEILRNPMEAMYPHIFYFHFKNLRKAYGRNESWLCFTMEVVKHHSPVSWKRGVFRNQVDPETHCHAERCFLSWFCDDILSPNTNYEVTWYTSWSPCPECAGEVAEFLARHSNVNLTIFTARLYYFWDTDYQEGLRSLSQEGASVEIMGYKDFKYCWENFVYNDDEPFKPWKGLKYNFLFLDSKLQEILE
Assay: qHTS for inhibitors of Vif-A3F interactions: Cherry picks counterscreen; also: nearly all actives have a fitted effect of over 65% in size
Conditions: HeLa A3F-eYFP/Vif cells, eYFP fluorescence, 24 h; series mostly up to 46.1 µM
Method in brief: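 Rescue of Vif-driven A3F-eYFP degradation read as cellular eYFP fluorescence after 24 h compound exposure (several concentrations) in stable HeLa cells; MG132 (2 mM stock) as positive control.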
Potency is read from the fitted curve at half-maximal effect.

| Compound | Potency |
| --- | --- |
| COc1ccc2c(c1)/C(=C/c1cc(OC)c(OC)c(OC)c1)C(=O)N2 | 2.23 µM (active) |
| O=C(O)CSc1cc(NS(=O)(=O)c2cccc([N+](=O)[O-])c2)c2ccccc2c1O | inactive |
| COc1ccc2[nH]cc(/C=C/c3cc[n+](C)cc3)c2c1 | 16.4 µM (active) |
| Cc1cccc2[nH]cc(/C=C3/C=Nc4ccccc43)c12 | 20.6 µM (active) |
| C=CCN1C=CC(=C/C=C(/C#N)C(=O)OCC)C=C1 | 4.61 µM (active) |
| N#CC1=C(N)Oc2cc(N)ccc2C1c1ccc(F)cc1F (stereo not drawn) | 20.6 µM (active) |
| Cc1ccc2nc(/C(C#N)=C\c3ccc([N+](=O)[O-])o3)[nH]c2c1 | 10.3 µM (active) |
| COCCOC(=O)c1[nH]c2c(c1C)C(=O)CC(c1ccccc1)C2 (stereo not drawn) | 1.77 µM (active) |
| CCN(CC)c1ccc(/C=C/c2ccnc3ccccc23)cc1 | 23.1 µM (active) |
| Cc1cccc(N2CCN(C(=O)c3cccc(N4CCCC4=O)c3)C(C)C2)c1 (stereo not drawn) | 6.27 µM (active) |
| CCN(CC)c1ccc(/C=C/c2cccc[n+]2C)c(OC)c1 | 15.8 µM (active) |
| Cc1ccc(CNC(=O)C2CC(c3cc(C(F)(F)F)cc(C(F)(F)F)c3)=NO2)o1 (stereo not drawn) | 7.04 µM (active) |
| COc1ccc(NC(=S)NN(C)C(=S)Nc2ccc(OC)cc2)cc1 | 3.14 µM (active) |
| Cc1nnc(NC(=O)c2sc3nc(-c4cccs4)cc(C(F)(F)F)c3c2N)s1 | 6.51 µM (active) |
| CCn1c(SCC(=O)N/N=C/c2ccc(C)s2)nc2ccccc21 | 4.98 µM (active) |
| O=C(c1cc(-c2ccncc2)nc2ccccc12)N1CCN(c2ccccn2)CC1 | 6.27 µM (active) |
| COc1cc(-c2nc3ccc(C)cn3c2NCc2ccccc2)ccc1SC1CCCCC1 | inactive |
| CNc1cncc(-c2cc(C)c(O)c(C)c2)n1 | 4.44 µM (active) |
| COc1cc2c3nnc(-c4ccc(F)cc4)c-3cn(Cc3ccccc3F)c2cc1OC | 16.4 µM (active) |
| COc1ccc(C(=O)NC2CCCc3ccccc32)cc1[N+](=O)[O-] (stereo not drawn) | 8.86 µM (active) |
| CCCCCCc1cc2cc(-c3nnc(-c4ccccc4OC)o3)c(=O)oc2cc1O | 1.98 µM (active) |
| O=C1c2cccc3c([N+](=O)[O-])ccc(c23)C(=O)N1c1ccccn1 | inactive |
| Cc1noc(C)c1COc1ccc(C(=O)NNC(=O)c2ccccc2F)cc1 | 9.94 µM (active) |
| COc1ccc(-c2n[nH]c(C)c2-c2ccc(OC)c(OC)c2)c(O)c1 | 7.9 µM (active) |

| Compound | Potency |
| --- | --- |
| N#C/C(=C\c1ccc(Cl)cc1)c1nc2ncccc2[nH]1 | 15.8 µM (active) |
| O=C(Nc1ccc(Cl)cn1)c1cccc(S(=O)(=O)N2CCCCCC2)c1 | inactive |
| CCCN1CCc2c(sc(NC(=S)NC(=O)c3ccccc3)c2C#N)C1 | 16.4 µM (active) |
| COc1ccc(NC(=O)/C(C#N)=C\C=C\c2ccco2)cc1 | 7.04 µM (active) |
| CC(=O)c1cccc(-c2ccnc3c2CC(C(=O)NCC2CC2)O3)c1 (stereo not drawn) | 14 µM (active) |
| CN(C)S(=O)(=O)c1ccc(N2CCCC2)c(C(=O)N2CCN(S(=O)(=O)c3ccc(F)c(F)c3)CC2)c1 | inactive |
| Cc1ccc(C2NC(=O)c3ccccc3N2)s1 (stereo not drawn) | 17.7 µM (active) |
| NC(=O)c1ccc(NC(=O)C#Cc2ccccc2)cc1 | inactive |
| Cc1ccc(C(=O)c2cc([N+](=O)[O-])ccc2N2CCN(C)CC2)cc1 | 4.98 µM (active) |
| N#CCSc1ccccc1NC(=O)CN1C(=O)NC(CCc2ccccc2)C1=O (stereo not drawn) | inactive |
| CN1CCCc2cc(/C=C/c3ccnc4ccccc34)ccc21 | 2.59 µM (active) |
| CC(=O)Nc1cccc(-c2ccnc3c2CC(C)(C(=O)NCc2cccs2)O3)c1 (stereo not drawn) | 4.44 µM (active) |
| O=C(NCc1ccccc1)C1Cc2c(-c3cccc(F)c3)ccnc2O1 (stereo not drawn) | 2.8 µM (active) |
| CCOC(=O)N1CCc2c(sc3c2C(=O)NC(c2ccc(N(C)C)cc2)N3)C1 (stereo not drawn) | 9.2 µM (active) |
| CCN1/C(=C/c2ccc3ccccc3[n+]2CC)C=Cc2ccccc21 | inactive |
| Cc1ccc(F)c(S(=O)(=O)NC(=O)C2(C)CCN2C(=O)Cc2ccc(Cl)cc2Cl)c1 (stereo not drawn) | inactive |
| CC(=O)/C(N=Nc1cc(C)ccc1O)=C(\C)O | 16.4 µM (active) |
| Cc1ccc2c(c1)sc(-c1ccc(N(C)C)cc1)[n+]2C | 14.6 µM (active) |
| COc1ccccc1-c1c(C#N)c(N)nc2c1CCc1ccccc1-2 | 3.14 µM (active) |
| C=CCn1cc(/C=C/c2cc[n+](C)cc2)c2ccccc21 | 0.198 µM (active) |
| CN(C)c1ccc(/C=C/c2cc[n+](C)cc2)cc1 | 17.7 µM (active) |
| CN(C)c1ccc(/C=C/c2ccnc3ccc(I)cc23)cc1 | 6.51 µM (active) |
| CN1/C(=C\C=C(/C#N)C(=O)Nc2ccccc2F)C(C)(C)c2ccccc21 | 16.4 µM (active) |
| COc1cc(-c2noc(C)c2/C=C/c2cccc([N+](=O)[O-])c2)cc(OC)c1OC | 1.58 µM (active) |

| Compound | Potency |
| --- | --- |
| Cc1cc2c(cc(C(=O)OCC(=O)NCc3cccs3)n2C(C)C)o1 | 1.77 µM (active) |
| O=Cc1s/c(=N\S(=O)(=O)c2ccccc2)n(CCCCl)c1Cl | 5.8 µM (active) |
| O=c1c(Cl)c2oc3ccccc3nc-2c2ccccc12 | 16.4 µM (active) |
| Cc1ccc2nc(-c3ccccn3)c(Nc3ccccc3C)n2c1 | inactive |
| N#C/C(=C/c1ccc(N2CCOCC2)o1)C(=O)NC1CCCCC1 | 18.4 µM (active) |
| COc1ccc(-n2c(O)c(/C=N/NS(=O)(=O)c3cccc([N+](=O)[O-])c3)c3ccccc3c2=O)cc1OC | 14 µM (active) |
| COc1ccc(NC(=O)C2(C)Cc3c(-c4cccc(NC(C)=O)c4)ccnc3O2)cc1 (stereo not drawn) | 2.8 µM (active) |
| Cc1cc(Br)ccc1SCC(=O)OC/C(O)=C(\C#N)c1nc2ccccc2[nH]1 | inactive |
| CC(=O)Nc1ccc(NC(=O)C/C(C)=N/NC(N)=S)cc1 | inactive |
| Cc1cc(C)c2cc3c(N)c(C(=O)Nc4c(C)[nH]c(=O)[nH]c4=O)sc3nc2c1 | 18.4 µM (active) |
| Cc1ccc(-c2cn3nc(-c4ccccc4)c(-c4ccccc4)nc3n2)cc1 | 18.4 µM (active) |
| CCOc1ccc(S(=O)(=O)N(CC(=O)N/N=C/c2ccc(-c3ccc([N+](=O)[O-])cc3)o2)c2ccccc2)cc1 | 3.53 µM (active) |
| Cc1cc(/C=C2\SC(=S)N(C)C2=O)c(C)n1-c1ccc(O)cc1 | 18.4 µM (active) |
| COc1ccc(-c2cnc3c(NC=O)cc(-c4ccoc4)cn23)cc1OC | 11.2 µM (active) |
| COc1cccc(NC(=O)c2oc3ccc(S(=O)(=O)N4CCC5(CC4)OCCO5)cc3c2C)c1 | 13 µM (active) |
| C[n+]1ccc(/C=C/c2cc[n+](C)c3ccccc23)c2ccccc21 | inactive |
| COc1cc(C(=O)Nc2ccc3ccccc3c2)cc(OC)c1OC | 3.14 µM (active) |
| Cc1ccc2nc(/C(C#N)=C/c3ccc(-c4ccccc4C(=O)O)o3)[nH]c2c1 | 4.61 µM (active) |
| Cc1cc(C)n(-c2nc3c(c(=O)[nH]c(=O)n3C)n2CC(O)COc2ccc(Cl)cc2Cl)n1 (stereo not drawn) | 2.23 µM (active) |
| COC(=O)CCC(=O)NC(=S)Nc1sc(C)c(C)c1C(N)=O | 1.25 µM (active) |
| Cc1noc(C)c1CSc1nc2ccccc2c(=O)n1-c1ccccc1 | 3.53 µM (active) |
| Cc1cccc2cc3c(N)c(C(=O)N4CCc5ccccc54)sc3nc12 | 6.51 µM (active) |
| CCOc1cc(/C=C(/C#N)C(=O)Nc2ccc(O)cc2)cc(Br)c1O | 15.8 µM (active) |
| Oc1sc(C=Nc2ccccc2)c2ccccc12 | 23.1 µM (active) |

| Compound | Potency |
| --- | --- |
| Cc1cccc2cc3c(N)c(C(=O)N4CCOCC4)sc3nc12 | 16.4 µM (active) |
| N#CC1=C(N)Oc2ccc3ccccc3c2C1c1cccnc1 (stereo not drawn) | 2.8 µM (active) |
| Cc1ccccc1NCC(=O)N=Nc1c(O)[nH]c2ccc([N+](=O)[O-])cc12 | inactive |
| CSc1nc(N)c(C#N)c(-c2ccccc2Cl)c1C#N | inactive |
| COc1ccc(OC)c(NC(=O)Cn2cnc3onc(-c4ccc(Cl)cc4)c3c2=O)c1 | inactive |
| CN(C)c1ccc(/C=C/c2nc3ccccc3c(=O)n2CCO)cc1 | 23.1 µM (active) |
| COc1ccc(OCCCC(=O)N2CCN(S(=O)(=O)c3cccc(F)c3)CC2)cc1 | inactive |
| CNC(=S)N/N=C/c1ccc(N2CCOCC2)s1 | inactive |
| Cc1ccc(S(=O)(=O)Nc2cc(-c3nn(C)c(=O)c4ccccc34)ccc2N2CCOCC2)cc1 | 12.5 µM (active) |
| Cc1ccc(NC(=O)/C=C/c2ccc([N+](=O)[O-])s2)cc1 | 10.3 µM (active) |
| CC1(C(=O)NCc2ccccc2)Cc2c(-c3cccc(C(N)=O)c3)ccnc2O1 (stereo not drawn) | 7.04 µM (active) |
| Cc1cc(C)c2nccc(/C=C/c3ccc(N(C)C)cc3)c2c1 | 13 µM (active) |
| CN1CCc2c(sc(NC(=O)CSc3ccc(F)cc3)c2-c2nc3ccccc3s2)C1 | 14.6 µM (active) |
| CCc1ccc(C(=O)/C=C/c2ccc([N+](=O)[O-])o2)cc1 | 15.8 µM (active) |
| CN(C)c1ccc2nc3c(=O)[nH]c(=O)nc-3n(CC(O)C(O)C(O)CO)c2c1 (stereo not drawn) | 6.51 µM (active) |
| COc1ccc(C)cc1Nc1c2c(nc3ccccc13)CCC2 | 1.98 µM (active) |
| Cc1ccc2nccc(/C=C/c3ccc(N(C)C)cc3)c2c1 | 9.2 µM (active) |
| CCN1C(=O)/C(=C/C=C2\N(CC)c3cc(S(=O)(=O)N(C)C)ccc3N2c2ccccc2)SC1=S | 6.27 µM (active) |
| O=[N+]([O-])c1cc(O)c2ncccc2c1 | inactive |
| COc1ccc2nc(NC(=S)NC(=O)c3ccco3)sc2c1 | inactive |
| CCN(CC)c1ccc2cc(C(N)=O)c(=N)oc2c1 | inactive |
